The values that follow come from PMC4336329 (PLoS ONE, 2015).

Molecules are shown by their SMILES. In all, about 310,000 compounds went through this assay and about 14,000 (4.5%) showed an effect of 50% or more. Effects have a minus sign here. What follows is part of a selection rich in strong results, with near analogues and random picks from the rest.
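Also: peak tail current of the secondary pulse compared with the same well before compound.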

For the experiment, the target named is human ether-à-go-go-related gene (hERG) potassium channel (human, UniProt Q12809). Kind of experiment: primary screen, population patch clamp on CHO cells stably expressing hERG; higher = less effect of the substance.
human ether-à-go-go-related gene (hERG) potassium channel, sequence (Q12809 whole entry, looked up): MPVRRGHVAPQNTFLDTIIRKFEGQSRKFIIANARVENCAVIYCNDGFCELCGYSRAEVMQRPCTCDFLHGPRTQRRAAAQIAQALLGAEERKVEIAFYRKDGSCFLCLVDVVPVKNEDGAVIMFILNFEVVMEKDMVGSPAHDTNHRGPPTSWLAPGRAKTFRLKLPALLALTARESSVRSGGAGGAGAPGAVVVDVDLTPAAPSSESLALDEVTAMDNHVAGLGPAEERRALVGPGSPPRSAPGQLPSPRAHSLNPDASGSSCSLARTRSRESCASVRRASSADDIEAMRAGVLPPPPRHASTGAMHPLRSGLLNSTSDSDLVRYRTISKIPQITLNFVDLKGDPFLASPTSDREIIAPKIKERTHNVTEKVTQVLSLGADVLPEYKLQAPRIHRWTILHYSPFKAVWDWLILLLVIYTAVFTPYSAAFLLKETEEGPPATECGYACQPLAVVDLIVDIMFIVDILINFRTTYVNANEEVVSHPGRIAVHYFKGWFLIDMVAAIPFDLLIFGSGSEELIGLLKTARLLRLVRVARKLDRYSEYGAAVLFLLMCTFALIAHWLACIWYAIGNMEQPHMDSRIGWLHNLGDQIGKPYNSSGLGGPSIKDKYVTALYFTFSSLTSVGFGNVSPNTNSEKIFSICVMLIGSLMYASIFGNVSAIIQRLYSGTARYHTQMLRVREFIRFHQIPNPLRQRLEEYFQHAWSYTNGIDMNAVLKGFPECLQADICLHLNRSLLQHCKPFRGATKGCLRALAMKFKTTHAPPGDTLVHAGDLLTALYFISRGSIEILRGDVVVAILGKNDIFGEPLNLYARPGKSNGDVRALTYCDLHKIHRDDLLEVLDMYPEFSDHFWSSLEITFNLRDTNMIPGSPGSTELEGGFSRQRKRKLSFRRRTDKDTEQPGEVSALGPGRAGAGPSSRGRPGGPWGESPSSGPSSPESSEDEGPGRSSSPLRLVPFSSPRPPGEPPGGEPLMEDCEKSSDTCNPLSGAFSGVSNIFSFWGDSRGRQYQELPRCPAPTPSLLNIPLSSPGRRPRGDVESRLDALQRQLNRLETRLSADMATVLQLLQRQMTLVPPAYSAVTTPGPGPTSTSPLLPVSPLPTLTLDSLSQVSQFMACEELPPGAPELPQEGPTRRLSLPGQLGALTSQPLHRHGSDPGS
In the case of `Cc1nnc2ccc(-c3ccc(NC(=O)c4ccc(Cl)nc4)cc3)nn12`, the “hERG current change (%, negative = inhibition) at 10uM” value is on record as -15%. The same measure for `CN1CCN(CCNC(=O)Cn2c(=O)c3cccn3c3ccc(F)cc32)CC1`: 14.1%; for `O=C(CSC(=S)N1CCOCC1)Nc1nccs1`: -1.54%; for `O=C(CCS(=O)(=O)c1ccccc1)N1CCN(c2cccc(C(F)(F)F)c2)CC1`: -43.1%. In the case of `Cc1cc(C(=O)COC(=O)CN(C)S(=O)(=O)c2ccc(Cl)cc2)c(C)n1Cc1cccs1`, the “hERG current change (%, negative = inhibition) at 10uM” value is -5.54%. Then `CC(C)C(=O)NC(c1ccco1)c1c(O)ccc2ccccc12` (centres unmarked), with 14.1%. Then `COc1cc2c(cc1OC)-c1nnc(-c3ccco3)n1C1(CCCC1)C2`, with -8.01%. As for `O=C(CNC(=O)c1cccs1)NCC(=O)OCc1ccc(Cl)cc1`, the “hERG current change (%, negative = inhibition) at 10uM” value was -17.5%.

In the case of `CC/C(=N\NC(=O)c1ccc(-c2ccccc2)cc1)C12CC3CC(CC(C3)C1)C2`, the “hERG current change (%, negative = inhibition) at 10uM” value was found to be 0.121%. The same measure for `COc1cccc(OC)c1C(=O)Nc1cccc(-n2cnnn2)c1`: 15.7%; for `COC(=O)c1c(NC(=O)c2ccccc2)sc2c1CC(C)(C)NC2(C)C`: -5%.

On to `CC(C)Cc1ccc(S(=O)(=O)N2CCN(C(=O)c3ccco3)CC2)cc1`, for which the “hERG current change (%, negative = inhibition) at 10uM” value is -11.1%.

Take `O=C(c1ccc2c(=O)n3c(nc2c1)CCCCC3)N1CCN(c2ccc([N+](=O)[O-])cc2)CC1`: the “hERG current change (%, negative = inhibition) at 10uM” value is given as -73%. In the case of `CCn1c(=O)c(C(=O)CN(C)Cc2cccc(OC)c2OC)c(N)n(Cc2ccccc2)c1=O`, the “hERG current change (%, negative = inhibition) at 10uM” value is reported as -50.3%. Then `Cc1ccc(-n2c(SCC(=O)O)nc3c(sc(=S)n3-c3ccc(C)c(C)c3)c2=O)cc1`, with 14%. Then `O=C(CCNS(=O)(=O)c1ccccc1)NNC(=O)COc1ccc(Cl)cc1`, with 2.29%; and `CCOC(=O)c1cccc(Nc2ncnc3ccc(C)cc23)c1`, with -59.3%. Turning to `CCCN1CCN(C(=O)c2ccc(-c3ccc([N+](=O)[O-])cc3)o2)CC1`, the “hERG current change (%, negative = inhibition) at 10uM” value is -78.1%. The same measure for `COc1ccc(C)cc1S(=O)(=O)N(C)CC(=O)N1CCN(C)CC1`: 2.65%; for `Cc1cc(N)ccc1N=Nc1c(C)n(C)n(-c2ccccc2)c1=O`: -5.57%.

Consider `Cc1ccc(S(=O)(=O)Nc2ccc3cn[nH]c3c2)c(C)c1`, for which the “hERG current change (%, negative = inhibition) at 10uM” value came out at -18.1%. The same measure for `OCC[C@@H]1C[C@@H](O)[C@H](O)[C@@]2(Cc3ccccc3CCO2)O1`: 11%; for `O=C(COc1ncnc2ccccc12)Nc1cccc([N+](=O)[O-])c1`: -2.61%; for `O=C(Nc1ccc2ccccc2c1)/C(=C/c1cccc(Br)c1)NC(=O)c1ccco1`: -68.6%. For the molecule `CCOC(=O)C1CCCN(C(=O)COc2ccc(S(=O)(=O)N(CC)c3ccccc3)cc2)C1` (centres unmarked), the “hERG current change (%, negative = inhibition) at 10uM” value is -51.8%. Take `Fc1ccc(COc2cccc3cccnc23)cc1`: the “hERG current change (%, negative = inhibition) at 10uM” value is on record as -8.3%.

Take `CCCC(CCC(=O)Nc1ccn(-c2ccccc2)n1)C(=O)O` (centres unmarked): the “hERG current change (%, negative = inhibition) at 10uM” value is recorded as 4.5%.

Regarding `CCOc1ccc(C(=O)NC(=S)Nc2ccccc2N2CCCCC2)cc1[N+](=O)[O-]`, the “hERG current change (%, negative = inhibition) at 10uM” value is recorded as 11.7%. Then `CCOC(=O)c1cc(-c2ccccc2C)n(CC2CC(c3cccc([N+](=O)[O-])c3)=NO2)n1` (centres unmarked), with 0.113%; and `COc1ccc(-n2c(CSc3nc(C)cc(C)n3)nnc2SCC(=O)Nc2nccs2)cc1`, with -13.2%. `COc1ccc(N(C(=O)c2ccco2)S(=O)(=O)c2cc(OC)ccc2OC)cc1`: the “hERG current change (%, negative = inhibition) at 10uM” value came out at -19.3%. Then `CCOc1ccc(NC(=O)CN2CCN(CC(=O)Nc3ccc(OC)cc3OC)CC2)cc1`, with -74.2%; and `CC(C)/C=N\NC(=O)CCCCC(=O)N/N=C/C(C)C`, with 6.11%; and `Cc1c(Cl)cccc1NC(=S)N1CC2CC(C1)c1cccc(=O)n1C2` (centres unmarked), with -4.67%.

As to `COc1ccc(C(=O)NCCCNC(=O)c2ccccn2)cc1`, the “hERG current change (%, negative = inhibition) at 10uM” value is on record as 10.8%.

Regarding `N#CCCN(C(=O)COC(=O)CNC(=O)C12CC3CC(CC(C3)C1)C2)c1ccccc1`, the “hERG current change (%, negative = inhibition) at 10uM” value was determined as -23.5%. Take `C[N+]12CCC(CC1)C(C(O)(c1cccc(Cl)c1)c1cccc(Cl)c1)C2.[I-]` (centres unmarked): the “hERG current change (%, negative = inhibition) at 10uM” value turned out to be 13.6%. `CCOc1ccc2[nH]c(=O)c(CN(CCO)C(=O)c3ccc(OC)c(OC)c3)cc2c1`: the “hERG current change (%, negative = inhibition) at 10uM” value was -0.583%. The same measure for `COc1ccc(NC(=O)CCNS(=O)(=O)c2cc(Br)cnc2N)c(OC)c1`: 8.51%. Then `Cc1csc2ncc(C(=O)NCCC(c3ccccc3)c3ccccc3)c(=O)n12`, with -0.968%; and `O=C(Nc1ccccc1Cl)c1sccc1-c1ccccc1`, with -2.39%. Then `COc1ccc(CCC(=O)NNC(=O)Nc2ccc(C(C)C)cc2)cc1`, with 23.8%. On to `COc1ccc(-c2nn(CCC#N)cc2C(=O)Nc2ccccc2Br)cc1[N+](=O)[O-]`, for which the “hERG current change (%, negative = inhibition) at 10uM” value was -39.6%. Then `CC(=O)c1ccc(-n2nncc2-c2ccc([N+](=O)[O-])cc2)cc1`, with -53.3%; and `COc1cccc(Nc2ncnc3onc(-c4ccccc4OC)c23)c1`, with -4.9%. For `CCOC(=O)c1c(NC(=O)C2CCCCC2)sc2c1CCN(C(C)C)C2.Cl`, the “hERG current change (%, negative = inhibition) at 10uM” value is -81.6%. Consider `CSCCC1NC(=O)N(CC(=O)Nc2c(Cl)cc(Cl)cc2Cl)C1=O` (centres unmarked), for which the “hERG current change (%, negative = inhibition) at 10uM” value is listed as -2.68%.
